Tau ThT inhib – tau fibrillization inhibition (ThT binding). Potency, µM (series often up to 57.4 µM), for inactives: top-dose activity, negative = inhibition, actives largely listed as inhibitors. 270,000 tested, 2.1% active. recombinant tau K18 P301L, heparin-induced fibrillization, ThT fluorescence; also: potency is read from the fitted curve at half-maximal effect; nearly all actives have a fitted effect of over 55% in size
Target sequence (P10636 561-689 P618L limits assumed): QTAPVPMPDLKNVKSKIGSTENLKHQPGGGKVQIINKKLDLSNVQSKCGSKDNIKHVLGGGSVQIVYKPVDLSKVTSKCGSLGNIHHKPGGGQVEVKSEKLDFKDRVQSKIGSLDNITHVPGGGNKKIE
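Aggregation was driven by heparin (20 uM final) acting on recombinant tau […] bearing P301L in 100 mM sodium acetate pH 7; fibrils were detected with Thioflavin T.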
Tau fibril FP – tau fibrillization inhibition (FP) | P10636 | K18 P301L tau heparin fibrillization, Alexa594 FP, 6 h | Potency, µM (doses to about 57.7 µM), without a hit: at the top dose activity, negative = inhibition, usual class: inhibitors | 280,000 tested, 0.39% active; also: potency is read from the fitted curve at half-maximal effect; nearly all actives have a fitted effect of over 55% in size
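Steps: dispense K18 P301L tau (15 uM plus 0.24 uM Alexa 594 tracer, final) in pH 7 sodium acetate; add compound; add heparin (20 uM final); incubate 6 hr, 37 C; add ThT (30 uM final); after 1 hr ambient, read FP.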
G9a inh – blocks human histone lysine methyltransferase G9a; Potency, µM (series often up to 102 µM), for the others: at the top dose activity, negative = inhibition, hits mostly inhibitors; Q96KQ7; 350,000 tested, 8.8% active; G9a H3K9 monomethylation, AlphaScreen, 2 h; also: potency is read from the fitted curve at half-maximal effect; nearly all actives have a fitted effect of over 75% in size
Target sequence (Q96KQ7 913-1193 limits assumed): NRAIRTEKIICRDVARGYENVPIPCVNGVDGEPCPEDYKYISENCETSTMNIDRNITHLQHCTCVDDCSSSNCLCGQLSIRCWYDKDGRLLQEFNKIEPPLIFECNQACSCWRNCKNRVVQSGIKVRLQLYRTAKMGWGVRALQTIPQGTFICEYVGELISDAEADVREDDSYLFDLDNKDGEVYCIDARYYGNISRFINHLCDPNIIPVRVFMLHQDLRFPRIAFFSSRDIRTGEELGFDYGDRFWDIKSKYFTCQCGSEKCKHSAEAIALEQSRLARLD
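G9a (20 nM) was preincubated 15 min with compound, then reacted 2 h at room temperature with 500 nM biotin-H3K9 peptide and 20 µM SAM. Monomethyl-H3K9 detected by AlphaScreen using anti-H3K9me1 antibody.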
Sfp inh – blocks B. subtilis Sfp PPTase activity. Potency, µM, for inactives: largest response in the series, negative = inhibition, usual class: inhibitors. 310,000 tested, 3.5% active. AID 1490. Biochemical Sfp PPTase activity, qHTS. Q9F4F7;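 also: the enzyme is Sfp with the accession as filed and its product quenches rhodamine fluorescence; potency is read from the fitted curve at half-maximal effect; 0% = enzyme reaction without inhibitor and -100% = no enzyme wells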
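Compounds were incubated with enzyme (final 15 nM) for 15 min at room temperature before substrate addition started the reaction. Fluorescence at 525 nm excitation, 598 nm emission was recorded immediately and after 30 minutes.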
Tau fluor counter – counter-screen for tau fibril formation inhibitors | Potency, µM (doses to about 57.7 µM), inactives show at the top dose activity change, negative = decrease | tau K18 P301L Alexa594 fluorescence, heparin fibrillization | 280,000 tested, 0.93% active; also: potency is read from the fitted curve at half-maximal effect; nearly all actives have a fitted effect of over 55% in size
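Human tau K18 P301L (15 uM unlabeled, 0.24 uM Alexa 594-labeled) in 100 mM sodium acetate pH 7 with 20 uM heparin, 6 hr at 37 C. ThT 30 uM added, 1 hr ambient; Alexa 594 FP and total fluorescence read at 555/632 nm.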
FBPA coupling cs – inhibits coupling enzyme system, counter-screen for aldolase hits; coupling enzyme system counterscreen, AmpLite Red fluorescence; activity change, negative = inhibition, % at 58.2 µM, hits read low; 290,000 tested, 0.67% active; in the data active = activity change below about -30%
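Compounds tested against the coupling enzymes alone at 57.5 uM final; readout was AmpLite Red fluorescence (525/598 nm) after 20 min at RT.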
* marks the source's active call; other numbers are inactive results; ? = inconclusive; / = no result shown; [ ] = dose if it differs, or a comment. Compounds with a hit are over-represented: about 11% of the library has one in this group of screens. Unless noted, calls follow the shape of the dose curve; as a rule, active = well fitted curve in the direction sought with a large enough effect; inconclusive = small, poorly fitted or top-dose-only effect, or another doubt; inactive = no such curve, though single readings can be large; an effect the other way counts as inactive or inconclusive. Unless noted, % is scaled to controls: 0 for no effect and ±100 for the full control effect.

SMILES	Tau ThT inhib	Tau fibril FP	G9a inh	Sfp inh	Tau fluor counter	FBPA coupling cs
CO[C@@H]1c2cc(F)ccc2/C(=C\CCOC(=O)C/C=C/c2ccccc2)[C@H]1C	?	?	/	-22%	-17%	4
COC(=O)C(C)Sc1nc2c(c(=O)n(C)c(=O)n2C)n1CCC(C)C (centres undefined)	-14%	-6%	79µM*	-14%	-6%	-1
COc1ccc(CCNC(=O)c2nn(-c3ccc(C)cc3)c(=O)c3c2c2ccccc2n3C)cc1OC	1%	2%	3%[59 µM]	/	-13%	/
O=C(Nc1nc2c(s1)CN(Cc1ccccc1)CC2)c1c(F)cccc1F	?	?	8.9µM*	-6%	-13%	-7
O=c1c2ccccc2c(C=NCCCN2CCOCC2)c(O)n1Cc1ccc2c(c1)OCO2	-7%	5%	50µM*	-7%	?	0
CCCNC(=O)c1nn2c(C(F)(F)F)cc(-c3ccccc3)nc2c1Cl	/	/	61%	16%	/	0
CCCN(C(=O)NCc1noc2ccc(C)cc12)c1ccc(Cl)c(Cl)c1	-9%	7%	6%[59 µM]	/	-17%	/
COc1ccc(-n2nc(N)c(C(N)=O)n2)cc1	6%	7%	45µM*	10%	1%	-1
CCN(CC)CCNCc1ccc(Br)cc1OCC(=O)NCc1ccccc1	-8%	4%	50µM*	20%	-10%	0
CC(=O)N1CCCc2cc(S(=O)(=O)N3CCN(c4ccccc4F)CC3)ccc21	-8%	-8%	-3%[59 µM]	/	-16%	/
COc1ccc(CNc2nc(-c3ccccc3CN(C)C)nc3ccccc23)c(OC)c1	-7%	-11%	/	?	-8%	1
COc1cc(C2c3sc(=O)[nH]c3SC3C(=O)N(c4ccc(Br)cc4)C(=O)C32)ccc1O (centres undefined)	?	3%	?	-28%	?	3
O=C(N/N=C/c1ccc(O)cc1)c1[nH]c2ccc(Br)cc2c1-c1ccccc1	-15%	?	32%[59 µM]	-1%	13µM*[quencher]	-1
O=C(/C=C/NNC(=O)c1cccc(Br)c1)c1cccc(Br)c1	14µM*	1%	49%[12.7 µM]	11%	?	-2
CN=C1NN=C(c2cc(C)n(-c3ccc(Cl)cc3)c2C)CS1	?	?	32µM*	35µM*	-12%	-2
CC(Oc1ccc(F)cc1)C(=O)Nc1cc(C(F)(F)F)ccc1-n1cncn1 (centres undefined)	/	/	56µM*	/	/	/
Cc1ccc(N2C(=O)[C@@H]3[C@H](C2=O)[C@H]2C=CC=NN2[C@@H]3C(=O)Nc2ccc(Cl)cc2)cc1	?	-11%	3.2µM*	40µM*	-20%	-5
CN(C)CCCN(C(=O)COc1ccccc1)c1nc2ccc(F)cc2s1	12%	-8%	?	-10%	-6%	-1
C/C=C/c1ccc(OCCCCN2CCN(CC)CC2)c(OC)c1	-1%	1%	/	?	3%	0
Cc1cccc2cc3c(N)c(C#N)sc3nc12	13µM*	?	7.9µM*	8%	?	3
COc1ccc(N2CCN(C(=O)CCNS(=O)(=O)c3ccc(C)cc3)CC2)cc1	/	/	50µM*	5%	/	5
CCCC(=O)N(Cc1cc(=O)[nH]c2ccccc12)c1ccccc1C	/	/	35µM*	-13%	/	4
C=CCOc1ccc(C2/C(=C(/O)c3ccc(OC)cc3)C(=O)C(=O)N2CCN2CCNCC2)cc1 (centres undefined)	/	/	-3%	11%	/	0
O=C(Nc1ncccc1O)c1ccc2c(c1)OCCO2	/	/	50µM*	/	/	/
CCOc1cc(/C=C2\SC(=S)N(Nc3ccccc3)C2=O)ccc1O	11µM*	1%	?	?	13µM*[quencher]	-3
Nc1nc(CN2CCN(Cc3ccccc3)CC2)nc(Nc2ccccc2)n1	-4%	-12%	/	-15%	-3%	-2
Cc1ccc(C)c(S(=O)(=O)Nc2nc3ccc(S(N)(=O)=O)cc3s2)c1	-22%	-8%	10µM*	?	-19%	4
O=C(Cn1nnc(-c2ccccc2)n1)NNC(=O)c1ccccc1	6%	6%	40µM*	-27%	8%	1
CC1CCCN(Cc2cn3c(-c4cccc(Br)c4)nnc3s2)C1 (centres undefined)	-16%	-2%	5%[59 µM]	/	-16%	/
